D2 PAM-1: positively modulates the human D2 dopamine receptor allosterically | P14416 | HEK293 T-REx D2, calcium flux, EC20 dopamine potentiation | potentiation, % at 10 µM | 0.34% of 340,000 active | AID 485347;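 active = potentiation over 3 SD above the plate norm, cut at about 30% in these data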; note: 0% is about no effect
Target sequence (P14416 whole entry, looked up): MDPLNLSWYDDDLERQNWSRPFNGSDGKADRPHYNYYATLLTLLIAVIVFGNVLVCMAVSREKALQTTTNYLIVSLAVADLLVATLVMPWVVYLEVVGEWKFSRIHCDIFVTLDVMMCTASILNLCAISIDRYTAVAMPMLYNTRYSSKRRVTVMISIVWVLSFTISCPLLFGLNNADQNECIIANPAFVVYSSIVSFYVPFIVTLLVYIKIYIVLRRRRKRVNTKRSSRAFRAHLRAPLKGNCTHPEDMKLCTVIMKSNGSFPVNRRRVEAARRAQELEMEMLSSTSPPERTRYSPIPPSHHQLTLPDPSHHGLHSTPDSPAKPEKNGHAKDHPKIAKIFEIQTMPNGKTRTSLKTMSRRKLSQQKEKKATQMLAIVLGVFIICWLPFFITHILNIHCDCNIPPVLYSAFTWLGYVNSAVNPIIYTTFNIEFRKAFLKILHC
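Tetracycline-induced HEK293 T-REx cells force-coupled to calcium signalling expressed D2; compounds were pin-added after a 10 s baseline, read kinetically 180 s, then an EC20 dopamine challenge followed with a further 180 s calcium read.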
D2 PAM-2: human D2 receptor positive allosteric modulation; P14416; DiscoveRx D2 beta-arrestin cells, luminescence, 90 min; 100% = 57 uM dopamine signal; potentiation, % (concentration not given with the values); 0.23% of 360,000 active; AID 624464; in the data active = potentiation above about 50%; inconclusive = mostly about 30% to 49%
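PathHunter D2 cells, attached overnight at 37 deg C, received compound in DMSO plus dopamine at EC20 (50 nM final) for 90 min at 37 deg C. Beta-arrestin recruitment was read as luminescence after 1 h with detection reagent at ambient temperature.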
D2 antagonist: antagonists of human D2 dopamine receptor. inhibition, % at 10 µM. P14416. HEK293 TREx D2 cells, calcium flux, dopamine EC80. 2% of 340,000 active; in the data active = inhibition above about 30%; inactive = below that, where a call was filed; note: 0% is about no effect
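Tetracycline-induced HEK293 TREx cells expressing D2 receptor forced-coupled to calcium signalling, loaded with no-wash calcium dye. Compounds added and calcium flux read 180 s, then dopamine added at EC80 and read a further 180 s.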
D2 ag-1: activates the human D2 dopamine receptor. P14416. DiscoveRx PathHunter D2 beta-arrestin, luminescence, 90 min; 100% = 57 uM dopamine signal. activation, % (concentration not given with the values). 0.084% of 360,000 active. AID 624465; in the data active = activation above about 40%; inconclusive = between about 15% and that limit
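DiscoveRx PathHunter D2 beta-arrestin cells (2,100/well) attached overnight, then compound-stimulated 90 min at 37 C in HBSS/10 mM HEPES/0.1% Tween-20 buffer; beta-galactosidase complementation read by luminescence after 1 h at ambient temperature. Dopamine 57 uM final (EC100) as control.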
D2 ag-2: D2 dopamine receptor (human) agonism; P14416; HEK293 T-REx D2 cells, calcium flux agonist mode; activation, % at 2 µM; 0.53% of 340,000 active;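 active = activation over 3 SD above normal in the single-dose calcium agonist read, cut at about 30% in these data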; note: 0% is about no effect
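Calcium-flux readout, 1 cycle/sec over 180 s following compound pin transfer, in inducible HEK293 Trex D2 cells (force-coupled); dopamine controls included. Positive calcium responses during this window marked compounds as potential agonists.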
* marks the source's active call; other numbers are inactive results. This is a sample that favours compounds with a hit; in the whole collection about 2.4% have one here.

`O=[N+]([O-])c1ccc(-n2nnnc2-c2ccccc2)c([N+](=O)[O-])c1` gave D2 PAM-1 -11, D2 PAM-2 86*, D2 antagonist -2, D2 ag-1 inconclusive and D2 ag-2 1.
`Cc1ccc(S(=O)(=O)Nc2c(C)nc3nc(C)[nH]n3c2=O)c(C)c1` gave D2 PAM-1 -13, D2 PAM-2 -5, D2 antagonist 36*, D2 ag-1 1 and D2 ag-2 1.
`CCOC(=O)c1sc(/S(C)=N\S(=O)(=O)c2cccc(Cl)c2)c2c1CCC=C2` (configuration not stated) gave D2 PAM-1 -4, D2 PAM-2 10, D2 antagonist 0, D2 ag-1 3 and D2 ag-2 -1.
Screening CSCCC(NC(=O)c1ccccc1)C(=O)NCCc1ccc2c(c1)OCCO2 (configuration not stated) returned D2 PAM-1 -10, D2 PAM-2 -28, D2 antagonist 66*, D2 ag-1 1 and D2 ag-2 0.
COC(=O)c1ccccc1-n1c(CCC(=O)O)ccc1-c1ccc(F)cc1 was read as D2 PAM-1 0, D2 PAM-2 56*, D2 antagonist 3, D2 ag-1 9 and D2 ag-2 0.
`COc1ccc(/C(N)=N/OC(=O)c2ccc(C)c([N+](=O)[O-])c2)cc1` gave D2 PAM-1 -1, D2 PAM-2 132*, D2 antagonist 0, D2 ag-1 inconclusive and D2 ag-2 0.
CCOC(=O)C1CCN(Cc2ccccn2)CC1 was read as D2 PAM-1 -15, D2 antagonist -6 and D2 ag-2 27.
COc1ccc(CC(=O)NNC(=O)c2ccc(NC(C)=O)cc2)cc1 was read as D2 PAM-1 10, D2 PAM-2 2, D2 antagonist 6, D2 ag-1 -4 and D2 ag-2 1.
Cc1ccc(S(=O)(=O)N2CCC3(CC2)OCCN3S(=O)(=O)c2cccs2)cc1 was read as D2 PAM-2 -2 and D2 ag-1 -1.
For COc1ccc(S(=O)(=O)N2CCc3ccccc32)cc1C(=O)N(CC(C)C)C1CCS(=O)(=O)C1 (configuration not stated) the results were D2 PAM-1 16, D2 PAM-2 -13, D2 antagonist -1, D2 ag-1 -5 and D2 ag-2 0.
For COc1ccc(Br)cc1/C=N/NC(=O)C[n+]1ccccc1 the results were D2 PAM-1 -20, D2 PAM-2 -8, D2 antagonist 40*, D2 ag-1 -6 and D2 ag-2 1.
COC(=O)C1=CN(c2ccc(F)cc2)C=C(C(=O)OC)C1c1ccc(O)cc1 was read as D2 PAM-1 4, D2 PAM-2 -4, D2 antagonist -2, D2 ag-1 -1 and D2 ag-2 0.
`O=C1NCCN1c1ncc([N+](=O)[O-])s1` gave D2 PAM-1 -10, D2 PAM-2 15, D2 antagonist 54*, D2 ag-1 4 and D2 ag-2 59*.
For CC1(C)Cc2c(sc(/N=C/N3CCCC3)c2C#N)C(C)(C)N1 the results were D2 PAM-1 -5, D2 PAM-2 2, D2 antagonist 33*, D2 ag-1 -4 and D2 ag-2 0.
For O=C1c2ccccc2C(=O)N1CCc1nc(-c2ccccn2)no1 the results were D2 PAM-1 1, D2 PAM-2 -16 and D2 ag-1 1.
`Cc1ccc(C(=O)Nc2ccccc2)cc1S(=O)(=O)N1CCN(C)CC1` gave D2 PAM-1 -3, D2 PAM-2 -2, D2 antagonist 35*, D2 ag-1 2 and D2 ag-2 1.
COCc1ccc(CN2CCC(C(=O)Nc3cccc(-c4cscn4)c3)CC2)o1 was read as D2 PAM-1 -22, D2 PAM-2 -42, D2 antagonist 32*, D2 ag-1 -3 and D2 ag-2 0.
For CC(C)COc1ccc(C(=O)N(Cc2ccc(N(C)C)cc2)Cc2ccco2)cc1 the results were D2 PAM-1 14 and D2 ag-2 -1.
COc1cc(NC(=O)Nc2nc(C(N)C3CCCCC3)cs2)cc(OC)c1OC (configuration not stated) was read as D2 PAM-2 inconclusive and D2 ag-1 109*.
For CC(NC(=O)C1CCN(C(=O)c2ccc(F)cc2)CC1)c1ccc(-n2ccnc2)cc1 (configuration not stated) the results were D2 PAM-1 9, D2 PAM-2 -8, D2 antagonist 31*, D2 ag-1 6 and D2 ag-2 2.
CCOC(=O)C1CC(c2ccc(Cl)cc2)=NNC1=O (configuration not stated) was read as D2 PAM-1 3, D2 PAM-2 -5, D2 antagonist -16, D2 ag-1 0 and D2 ag-2 1.
For C/C(CC(=O)Nc1ccc(C)c(Cl)c1)=N\NC(=O)c1cccc(O)c1 the results were D2 PAM-1 -1, D2 PAM-2 -25, D2 antagonist -14, D2 ag-1 -5 and D2 ag-2 0.
`Cc1ccc2[nH]c3c(c2c1)CN(C(=O)CN1CC(C)OC(C)C1)CC3` (configuration not stated) gave D2 PAM-1 -4, D2 PAM-2 15, D2 antagonist 5, D2 ag-1 0 and D2 ag-2 2.
For COC(=O)c1c(SCC(=O)Nc2cccc(Cl)c2C)[nH]c2ccccc2c1=O the results were D2 PAM-1 0 and D2 ag-2 0.
Screening O=C(CN1CCc2ccccc2C1)Nc1ccc(Br)cc1 returned D2 PAM-1 -22, D2 PAM-2 -40, D2 antagonist 58*, D2 ag-1 -1 and D2 ag-2 1.
Screening COc1ccc(CC(=O)Nc2sc3c(c2C(N)=O)CCCC3)cc1OC returned D2 PAM-1 2, D2 PAM-2 5, D2 antagonist 3, D2 ag-1 6 and D2 ag-2 0.
For O=C(c1ccccc1F)N1CCCc2ccccc21 the results were D2 PAM-1 39*, D2 PAM-2 0, D2 antagonist -10, D2 ag-1 -1 and D2 ag-2 0.
For COc1ccc(OC)c(S(=O)(=O)N2CCN(CC(O)COc3ccccc3)CC2)c1 (configuration not stated) the results were D2 PAM-1 -19, D2 PAM-2 -10, D2 antagonist 48*, D2 ag-1 -2 and D2 ag-2 1.
`CC(=O)Oc1oc(-c2ccccc2)nc1/C=N/c1ccccn1` gave D2 PAM-1 -1, D2 PAM-2 -11, D2 antagonist -5, D2 ag-1 2 and D2 ag-2 1.
Screening CCn1nnnc1NCc1ccc(Cl)cc1 returned D2 PAM-1 14, D2 PAM-2 -6, D2 antagonist 47*, D2 ag-1 0 and D2 ag-2 1.
Screening COc1ccccc1N1CCN(S(=O)(=O)/C=C/c2ccccc2)CC1 returned D2 PAM-1 -1, D2 PAM-2 14, D2 antagonist 54*, D2 ag-1 -2 and D2 ag-2 1.
NC1=C(Cl)C(=O)c2ccc(S(N)(=O)=O)cc2C1=O was read as D2 PAM-2 58* and D2 ag-1 6.
`O=C(c1ccc(Cl)cc1)C1CCN(Cc2ccccc2)CC1` gave D2 PAM-1 -29, D2 PAM-2 -78, D2 antagonist 81*, D2 ag-1 -3 and D2 ag-2 -1.

Screening data (PubChem BioAssay)
